APOBEC3A inh – inhibitors of human APOBEC3A DNA deaminase; P31941; recombinant A3A, FAM/TAMRA ssDNA deamination fluorescence; inhibition, % at 20 µM; 330,000 compounds, 0.41% hits;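 active = at least 40% inhibition at 20 µM here, with at most 30% in a related deaminase screen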;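 also: plate controls were A3A with DMSO for no effect and wells lacking A3A enzyme for full effect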
PfM18AAP inh – blocks P. falciparum M18 aspartyl aminopeptidase. recombinant PfM18AAP, H-Glu-NHMec fluorogenic cleavage. inhibition, % at 7.35 µM. 290,000 compounds, 1.2% hits. AID 1822;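 active = inhibition above the campaign mean inhibition over all tested compounds plus 3 SD, cut at about 28% in these data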;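 also: 0% = plate median of test compound wells and 100% = 2 mM ZnCl2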
APOBEC3G inh – blocks human APOBEC3G single-stranded DNA deamination; 330,000 compounds, 0.28% hits; Q9HC16; inhibition, % at 20 µM; recombinant A3G, ssDNA deamination FAM/TAMRA fluorescence;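 active = inhibition of at least 40% at 20 µM, with no more than 30% in the related APOBEC3A deaminase screen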;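 also: plate controls were DMSO wells with A3G for no effect and wells lacking A3G enzyme for full effect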
Target sequence (Q9HC16 whole entry, looked up): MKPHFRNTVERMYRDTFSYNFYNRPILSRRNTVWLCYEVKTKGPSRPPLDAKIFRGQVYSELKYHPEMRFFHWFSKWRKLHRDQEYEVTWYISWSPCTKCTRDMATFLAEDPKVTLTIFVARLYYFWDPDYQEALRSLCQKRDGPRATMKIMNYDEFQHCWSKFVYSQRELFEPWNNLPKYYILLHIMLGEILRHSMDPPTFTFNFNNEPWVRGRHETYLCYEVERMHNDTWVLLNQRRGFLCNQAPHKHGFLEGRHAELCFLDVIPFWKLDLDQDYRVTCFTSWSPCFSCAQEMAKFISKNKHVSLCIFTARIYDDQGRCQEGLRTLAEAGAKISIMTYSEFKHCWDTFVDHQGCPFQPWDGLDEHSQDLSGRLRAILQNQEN
ALR H2O2 inh – human ALR oxidase inhibition via reduced H2O2; P55789; purified ALR, DTT oxidation, H2O2 HRP-luminol luminescence; inhibition, % (concentration not given with the values); 290,000 compounds, 3.8% hits;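 active = mean replicate inhibition above about 79%, with every replicate also reaching it, limit read from the data; inconclusive = only one of the two criteria met; inactive = mean below limit and not every replicate reaching it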
Target sequence (P55789 whole entry, looked up): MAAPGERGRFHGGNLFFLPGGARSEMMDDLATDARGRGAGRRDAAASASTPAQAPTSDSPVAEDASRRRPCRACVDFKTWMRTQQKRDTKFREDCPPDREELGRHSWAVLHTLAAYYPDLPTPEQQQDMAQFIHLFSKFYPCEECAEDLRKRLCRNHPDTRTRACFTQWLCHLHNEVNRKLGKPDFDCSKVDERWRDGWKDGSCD
Yeast superoxide – lowers age-related superoxide in aged yeast cells | S. cerevisiae aged cells, superoxide DHE fluorescence; hits give low values | superoxide response (% of plate mean), % at 10 µM | 330,000 compounds, 0.18% hits;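 active = superoxide response under a set limit, about three screen SD below normal, cut at about 65% in these data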;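 also: yeast aged for seven days with compound at 30 °C before DHE staining; 100% = average MFI of all compound-treated wells on the plate with controls excluded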
NRP1-CendR mod – modulators of CendR peptide binding to human neuropilin-1 | FAM-RPARPAR peptide binding to NRP-1, fluorescence polarization | inhibition, % at 25 µM | 360,000 compounds, 0.85% hits | AID 602438;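 active = inhibition or corrected inhibition above about 18%, plus a signal ratio from 0.5 to 1.5, limit read from the data, passing the limit was not always enough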
The depositor's hits bear a star; ? = inconclusive; . = no result shown. Rows were chosen to be rich in hits. Some 5.2% of all compounds tested hit in one or more screens of this group.

SMILES	APOBEC3A inh	PfM18AAP inh	APOBEC3G inh	ALR H2O2 inh	Yeast superoxide	NRP1-CendR mod
COc1cc(NC(=O)C2CCCN2S(=O)(=O)c2cccc3cccnc23)cc(OC)c1OC (stereo not drawn)	1	1	-3	-13	105	-11
COCc1nnc(NC(=O)c2ccc(S(=O)(=O)N(CC(C)C)CC(C)C)cc2)o1	-3	2	-4	95*	99	2
COc1ccc(-c2nc(-c3ccccc3)c(-c3cc([N+](=O)[O-])ccc3C)[nH]2)cc1O	9	-9	0	62	107	-1
Cc1sc2ncnc(OCC(=O)c3ccc(S(=O)(=O)N4CCCC4)cc3)c2c1C	-1	-6	0	-3	111	2
Cc1ccc2c(c1)cc(CN(Cc1ccc3c(c1)OCO3)S(=O)(=O)c1ccccc1)c1nnnn12	-3	-6	-7	-2	101	-6
CCCCCCn1c2c(c(=N)c3c1CCC3)CCC2	0	-8	-2	99*	86	2
CCOc1ccc(CN(C)CC(=O)NNC(=O)c2ccc(Cl)cc2)cc1OC	1	1	-6	-18	96	-5
S=c1[nH]nc(-c2ccccn2)n1/N=C/c1cccs1	-2	-1	-12	4	134	4
O=C(N/N=C/c1ccsc1)C1CC1	1	5	-10	-15	93	10
CC(=O)Nc1ccc(NC(=O)COC(=O)c2c(C)nn(-c3ccccc3)c2C)cc1	1	-4	-1	94*	105	-3
Cc1ccc(CN(C(=O)C(F)(F)F)C(C(=O)NC2CCCCC2)c2ccco2)cc1 (stereo not drawn)	-1	2	-3	-1	95	0
CC(C)CN1C(=O)NC(NS(=O)(=O)c2ccc(N)cc2)(C(F)(F)F)C1=O (stereo not drawn)	3	-1	-4	99*	78	-8
CCCCCCCCCCOC(=O)Cn1c(COc2ccc(Cl)cc2)[n+](C)c2ccccc21	-3	7	-10	-21	93	20*
CN1CCCC(CC2c3ccccc3Sc3ccccc32)C1 (stereo not drawn)	-3	.	-6	1	96	4
Cc1c(N=C2NC(=O)/C(=C/c3ccc(O)cc3)S2)c(=O)n(-c2ccccc2)n1C	-7	17	-8	99*	102	-26
COc1cc(C(=O)NC2CCCCC2)ccc1OC1CCN(C(C)=O)CC1	-6	0	-10	1	97	8
O=C(C[n+]1ccc(CCSc2ccc(F)cc2)cc1)c1ccccc1	-5	5	-6	27	110	-33
O=C(Nc1cccnc1)c1cc(-c2ccc(Cl)cc2)on1	-2	6	-10	-1	113	-8
CCc1noc(C)c1C(=O)N1CCCC(Nc2cccc(F)c2)C1 (stereo not drawn)	.	.	.	.	.	-5
COc1ccc(NC(=O)c2ccccc2S(=O)c2ccccc2C#N)cc1 (stereo not drawn)	.	5	.	-25	102	3
O=C(CSc1ccc2c(c1)OCCO2)Nc1cccnc1	2	-12	-6	99*	91	-3
CC(=O)NN1C(=O)/C(=C\c2ccc(O)cc2)SC1=S	-3	18	-7	99*	96	-200
O=C(COC(=O)Cn1cnc2ccccc2c1=O)Nc1ccc2c(c1)OCO2	5	-2	0	.	87	-8
CN1CCN(NC(=S)Nc2ccccc2)CC1	-4	0	-5	-4	94	0
CCOC(=O)c1cccc(N2C(=O)C3C4C=CC(CC4)C3C2=O)c1 (stereo not drawn)	-3	-4	-2	.	83	8
SMILES	APOBEC3A inh	PfM18AAP inh	APOBEC3G inh	ALR H2O2 inh	Yeast superoxide	NRP1-CendR mod
O=C(NCc1cccc(Br)c1)C1CC2Cn3c(nc4ccccc43)C2N1c1ccccc1 (stereo not drawn)	7	.	10	77*	98	-6
COc1cc(/C=C(\C#N)c2nc3c(s2)CCCC3)ccc1O	-25	-9	-75	.	105	.
C/C(=N\NC(=S)NCc1ccccc1)c1ccc(C#N)cc1	-4	2	-5	1	117	14
COC(=O)c1c(Cl)c2n3ccccc3c(C)c(-c3ccccc3)c-2c1C(=O)OC	0	-3	-2	.	112	38*
COc1ccccc1N1CCN(CC(O)COc2ccc(S(=O)(=O)N3CCOCC3)cc2)CC1 (stereo not drawn)	-1	-12	1	5	107	3
CCC(C)(C)NC(=O)C(c1ccco1)N(C(=O)c1csnn1)c1cccc(F)c1 (stereo not drawn)	-1	-3	-2	-4	83	34*
CCSc1nc2ccccc2n1Cc1cccc([N+](=O)[O-])c1	-1	-4	-2	-4	88	23*
CC/C(=N\NC(=O)c1ccc(-c2ccccc2)cc1)C12CC3CC(CC(C3)C1)C2	-2	7	-5	98*	94	4
CNc1nc(Nc2ccccc2)nc(OCC(F)(F)F)n1	1	9	-3	-2	92	-4
CCOc1cc(S(=O)(=O)n2ccnc2)ccc1Cl	-2	3	-5	.	94	14
Cc1c(Cc2ccccc2)sc(/N=C/c2c(O)ccc3ccccc23)c1C(N)=O	-3	42*	-2	-19	108	-161
Cc1nnc(SCc2cccc([N+](=O)[O-])c2)[nH]c1=O	-1	8	-2	99*	106	-4
CCOc1ccc(N2C(=O)CC(NCCc3c[nH]c4ccccc34)C2=O)cc1 (stereo not drawn)	1	3	5	1	84	8
CCCC1CC(C)(/C(C)=N\NC(N)=S)OC1=O (stereo not drawn)	-4	28*	-11	4	88	11
O=C(O)c1ccccc1C(=O)Nc1ccc(Oc2ccc3ccccc3c2)cc1	-1	-6	-1	99*	107	-10
CN(Cc1ccccc1)CC(O)CN(C)Cc1ccccc1	.	.	.	.	.	20
Cn1c(=O)c2c(n(Cc3ccccc3)c1=O)NC(=O)C2CC(=O)O (stereo not drawn)	2	8	2	6	87	-7
Cc1nn(-c2ccccc2)c(N2CCCCC2)c1/C=N/NC(=O)c1ccncc1	-1	-8	-3	-52	107	7
COCCNc1nc(NCc2ccc(C)cc2C)c2sccc2n1	.	.	.	.	.	4
O=c1[nH]c2ccccc2nc1Cc1ccc([N+](=O)[O-])cc1	-2	16	-7	95*	102	-6
Cc1ccc(C(C[N+](=O)[O-])c2c(-c3ccccc3O)[nH][nH]c2=O)cc1 (stereo not drawn)	1	14	-3	86*	94	6
CCN1CCN(C(=O)c2ccc3c(=O)n(Cc4ccccc4OC)c(=S)[nH]c3c2)CC1	1	2	-2	13	105	6
O=C(/C=C/c1ccc(Br)cc1)NC(=S)NNC(=O)c1ccco1	-2	19	-4	99*	184	-6
COC(=O)c1cc(CSC(=N)N)ccc1OCCC(C)C	-1	-1	3	99*	123	-9

Source: PubChem
